SMILES strings stand for the structures. Screen size: about 150,000 compounds; about 6,500 (4.3%) were called active. Another 12% or so got no clear call; they are omitted. The entries come from a sample that favours actives as a whole. A number with no mark means an inactive call. Calls come from the whole dose curve; as a rule, active = well fitted inhibition curve with a large enough effect (not every such curve was filed as active); inconclusive = small, poorly fitted or top-dose-only effect, or another doubt; inactive = no such curve, though single readings can be large or run the other way.
% is set by controls: 0 for no effect and ±100 for the full control effect; potency is the fitted concentration of half-maximal effect.

This assay deals with 15-hydroxyprostaglandin dehydrogenase [NAD(+)] (Homo sapiens) (UniProt P15428). Kind of assay: qHTS Assay for Inhibitors of HPGD (15-Hydroxyprostaglandin Dehydrogenase). The settings on record: purified HPGD, NADH fluorescence kinetic, PGE2 substrate; activity change, negative = inhibition: stronger effect = lower value. The essentials: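 NADH formation kinetics: reaction with 30 uM PGE2 and 1 mM NAD+ (final), 20 nM enzyme, Tris-HCl pH 8 with Tween 20, after 15 min compound preincubation at room temperature. Fluorescence change, last versus first of five reads.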
Sequence of 15-hydroxyprostaglandin dehydrogenase [NAD(+)] (Homo sapiens) (P15428 whole entry, looked up): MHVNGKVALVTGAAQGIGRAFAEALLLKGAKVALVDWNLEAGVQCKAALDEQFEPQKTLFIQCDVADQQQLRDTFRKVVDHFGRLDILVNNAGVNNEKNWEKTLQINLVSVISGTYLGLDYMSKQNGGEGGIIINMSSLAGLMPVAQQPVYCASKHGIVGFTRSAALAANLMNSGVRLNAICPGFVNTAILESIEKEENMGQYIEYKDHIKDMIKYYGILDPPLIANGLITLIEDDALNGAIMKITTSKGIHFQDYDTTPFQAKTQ
Background: Quantitative high-throughput screening tests each substance at several concentrations.
Consider `Cc1cc(Cl)ccc1NC(=S)NCCCN1CCCC1=O`, for which the activity change, negative = inhibition was -1.25%.
For `O=C(c1ccc(Cl)c(Cl)c1)N1CCCC1`, the Potency is 20 µM (active).
As to `COc1ccc(C(=O)n2nc(-c3ccc(Cl)cc3)nc2N)cc1OC`, the activity change, negative = inhibition was -16.8%.
In the case of `CCCCCCCCCOC1OC(CO)C(O)C(O)C1NC(C)=O` (centres undefined), the activity change, negative = inhibition was -3.92%.
Consider `O=C(CCN1C(=O)c2ccccc2C1=O)NNC(=O)c1ccc(Cl)cc1Cl`, for which the activity change, negative = inhibition is -7.71%.
In the case of `CCOc1ccc(NC(=O)CCC(=O)n2nc(C)cc2C)cc1`, the activity change, negative = inhibition was -8.1%.
Turning to `Cc1ccc(S(=O)(=O)C2C(=O)NC3(C)CC2c2ccccc2O3)cc1` (centres undefined), the activity change, negative = inhibition is -19.6%.
Still for that read-out and setting: then `Cc1cc(C(F)(F)F)n2ncc(-c3ccccc3)c2n1`, with -0.556%.
In the case of `O=C(CSc1n[nH]c(-c2cccnc2)n1)Nc1ccnc2ccccc12`, the Potency was 15.8 µM (active).
For the compound `Cc1cc(C)cc(C(=O)N2CCN=C2SCc2ccc([N+](=O)[O-])cc2)c1`, the activity change, negative = inhibition was -11.7%.
For the compound `COc1cc(/C=N/n2c(C)n[nH]c2=S)ccc1OCc1ccccc1`, the Potency was 5.62 µM (active).
In the case of `CN(C)c1ccc(/C=N\S(=O)(=O)c2ccccc2)cc1`, the activity change, negative = inhibition is -10.7%.
Turning to `COc1ccc(CNC(=O)CCn2cccc2)cc1`, the activity change, negative = inhibition was -21.6%.
Consider `CCCCN(CC)C(=O)c1ccccc1Oc1ccccc1`, for which the activity change, negative = inhibition is -9.66%.
Consider `O=C1/C(=C/c2ccc3c(c2)OCO3)CCC/C1=C\c1ccc2c(c1)OCO2`, for which the activity change, negative = inhibition is -8.26%.
Regarding `CCc1nnc(NC(=O)C2CC(=O)N(c3ccc4c(c3)OCCO4)C2)s1` (centres undefined), the activity change, negative = inhibition was -28.3%.
`CC(=O)c1c(N2CCOCC2)nc(=S)n(-c2cc(C)ccc2C)c1C`: the activity change, negative = inhibition was -12.5%.
Take `NC(=O)c1c(NC(=O)CSc2nnc(-c3ccco3)n2N)sc2c1CCCC2`: the Potency was 14.1 µM (active).
Consider `Cn1c(=NC(=O)CSCC(=O)N2CCOCC2)sc2ccccc21`, for which the activity change, negative = inhibition was -16.8%.
Turning to `Cc1ccc(Nc2ccc(C(N)=O)cc2[N+](=O)[O-])cc1`, the activity change, negative = inhibition was -24.4%.
For the compound `O=C(Cc1ccc2c(c1)CCCC2)Nc1ccccc1Cl`, the Potency was 3.16 µM (active).
In the case of `Nc1nc(SCC(=O)NCCN2CCOCC2)nc2sc3c(c12)CCC3`, the activity change, negative = inhibition is -10.4%.
As to `COC(=O)CCNc1ccc2c(c1)OCCO2`, the activity change, negative = inhibition was -9.02%.
For the compound `COc1ccc(/C=C/C(=O)NC(=S)NN2CCCCC2c2cccnc2)cc1` (centres undefined), the activity change, negative = inhibition is -29.9%.
In the case of `Cc1nc([N+](=O)[O-])nn1C12CC3CC(CC(Br)(C3)C1)C2`, the Potency was 14.1 µM (active).
Turning to `CCc1nc2oc3ccccc3c(=O)c2c(=O)n1Cc1ccc(OC)cc1`, the Potency is 25.1 µM (active).
In the case of `CCC1=C/C(=C\c2ccc3c(c2)OCO3)C(=O)S1`, the Potency is 28.2 µM (active).
Regarding `CCOc1ccc(S(=O)(=O)N(CC(=O)NCC(F)(F)F)Cc2ccco2)cc1`, the activity change, negative = inhibition is -11.9%.
Turning to `CC(=O)Nc1ccc(S(=O)(=O)NCCc2ccccc2)cc1`, the activity change, negative = inhibition is -7.41%.
In the case of `Cc1ncn(C23CC4CC(CC(O)(C4)C2)C3)n1`, the activity change, negative = inhibition was -6.48%.
Take `c1coc(-c2nc3nc4ccccc4n3nc2-c2ccco2)c1`: the activity change, negative = inhibition is -14.3%.
Turning to `C=CC1=C2C=C(C3CC3)N(CC(C)C)C=C2C(=O)C(C)(OC(=O)c2ccco2)C1=O` (centres undefined), the activity change, negative = inhibition was -3.22%.
Consider `Cc1ccccc1-n1c(C)cc(/C=N/NC(=O)c2ccc(CN3CCOCC3)cc2)c1C`, for which the activity change, negative = inhibition is -16.5%.
In the case of `Fc1cc(F)c2nc(N3CCOCC3)sc2c1`, the activity change, negative = inhibition was -12.5%.
Turning to `CCn1ncc(CNC(=O)C2(C)CC2(Br)Br)c1C` (centres undefined), the Potency is 14.1 µM (active).
In the case of `COC(=O)c1ccc(/C=N\n2c(C)nnc2C)cc1`, the activity change, negative = inhibition is -12.4%.
As for `O=c1[nH]n(-c2cccc(Cl)c2)c2ncccc12`, the Potency was 6.31 µM (active).
Consider `Cc1ccccc1NC(=S)N(CCCN1CCOCC1)Cc1cccs1`, for which the activity change, negative = inhibition was 8.96%.
Take `CCOC(=O)c1c(C)[nH]c(=S)c(C#N)c1-c1ccccc1`: the activity change, negative = inhibition is -27.3%.
Regarding `COCCCNC(=S)NC(=O)c1ccc([N+](=O)[O-])cc1`, the activity change, negative = inhibition is -5.32%.
With `O=C(NCC1CCCO1)C(C(=O)c1ccccc1)n1cc(Cl)ccc1=O` (centres undefined), the activity change, negative = inhibition was -7.62%.
With `CCC(C)(C(=O)Nc1ccccc1C)N(C(=O)CNC(C)=O)c1ccc(C)cc1` (centres undefined), the activity change, negative = inhibition is 1.96%.
Take `Cc1cccc(-n2c(N)c(C(=O)N3CCN(C)CC3)sc2=S)c1`: the Potency is 10 µM (active).
In the case of `COc1ccc(S(=O)(=O)Nc2ccc(O)c(Sc3nc4ccccc4s3)c2)cc1`, the Potency is 25.1 µM (active).
As for `Cc1cc([N+](=O)[O-])c(-c2ccc(/C=N/n3cnnc3)o2)cc1Cl`, the activity change, negative = inhibition is -28.3%.
Consider `CC(C)(C)C1CCC(=NNC(=O)c2cc(-c3ccccc3)n[nH]2)CC1` (centres undefined), for which the activity change, negative = inhibition is -7.88%.
With `CSc1ccc(CCNC(=O)C2CCN(c3nnc(-n4cccc4)s3)CC2)cc1`, the activity change, negative = inhibition was 2.14%.
Turning to `COc1ccc(OCC(=O)Nc2cc(C)c(Cl)cc2OC)c([N+](=O)[O-])c1`, the activity change, negative = inhibition is -1.27%.
As to `C=CCN(CC=C)S(=O)(=O)c1ccc(C(=O)Nc2nc3c(s2)CCc2ccccc2-3)cc1`, the activity change, negative = inhibition is -28.8%.

For the origin of these results see PubChem BioAssay AID894 (National Center for Advancing Translational Sciences (NCATS), 2007).
